Assay outcomes (PubChem BioAssay)
A647 fluor: qHTS Assay for Spectroscopic Profiling in A647 Spectral Region | AID 592, 2007 | Compound fluorescence, A647 channel (570/671 nm), Tris buffer | 59,000 tested, under 10 active | max dye-equivalent concentration, M
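Compound fluorescence was measured in 100 mM Tris buffer, pH 8.0, after 15 min at room temperature, using 570 nm excitation and 671 nm emission filters. Signal was normalized to a per-plate Alexa 647 standard curve and expressed as dye-equivalent concentration at each compound concentration.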
A488 autofl: qHTS Assay for Spectroscopic Profiling in A488 Spectral Region | compound autofluorescence, A488 spectral region, dye equivalency; Compound Type: qHTS ECL - MLSMR | max dye equivalency, M | actives 0.1% (n = 59,000) | AID 591, 2007
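Compound autofluorescence was read in 100 mM Tris pH 8.0 after 15 min at room temperature, ex 480 nm/em 540 nm. Intensities were converted to A488 dye-equivalent concentration using an on-plate six-point A488 standard curve.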
Rhodamine fluor: qHTS Assay for Spectroscopic Profiling in Rhodamine Spectral Region. Rhodamine-region fluorescence, 547/598 nm, Tris buffer; active compounds read high. max dye-equivalent concentration, M. actives 0.05% (n = 59,000). AID 594, 2007; in the data active = max dye-equivalent concentration above about 11 nM; inconclusive = between about 1.1 nM and that limit
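Steps: pin-transfer compounds into pH 8.0 Tris (100 mM), hold 15 min at room temperature, image with a 547/598 nm filter pair, and convert intensities to rhodamine-equivalent concentration using a six-point on-plate rhodamine series.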
Fluorescein fluor: qHTS Assay for Spectroscopic Profiling in Fluorescein Spectral Region; Compound autofluorescence, 480/540 nm, fluorescein-equivalent; active compounds read high; max fluorescein-equivalent concentration, M; actives 0.91% (n = 59,000); AID 593, 2007; in the data active = max fluorescein-equivalent concentration above about 10 nM; inconclusive = between about 1.1 nM and that limit
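Fluorescein stocks ranging 3 mM down to 300 nM, plus DMSO blanks, were pinned alongside compounds to build a per-plate standard curve. Buffer: 100 mM Tris, pH 8.0. Incubation 15 min, room temperature; filters 480/540 nm.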
Resorufin fluor: qHTS Assay for Spectroscopic Profiling in Resorufin Spectral Region; actives 0.04% (n = 59,000); max dye-equivalent concentration, M; Compound fluorescence, resorufin region 547/598 nm, buffer; active compounds read high
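Dye-equivalent concentration values derive from comparing each well's 547/598 nm fluorescence against resorufin standards included on every plate. Incubation was 15 min at room temperature in 100 mM Tris, pH 8.0.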
TexasRed autofl: qHTS Assay for Spectroscopic Profiling in Texas Red Spectral Region; Compound fluorescence, Texas Red channel, 547/618 nm; active compounds read high; max dye-equivalent concentration, M; actives 0.06% (n = 59,000); AID 587, 2007; in the data active = max dye-equivalent concentration above about 10 nM; inconclusive = between about 1.1 nM and that limit
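Pin-transferred compounds and Texas Red standards go into 100 mM Tris buffer, pH 8.0. After 15 min at room temperature, plates are imaged with 547/618 nm filters. Each value is a dye-equivalent concentration derived from the per-plate dye curve.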
Large screens that a line does not name were inactive; ! = a repeat was not active. Rows were chosen to be rich in hits. Some 0.96% of all compounds tested hit in one or more screens of this group. Unless noted, no rule for the calls is given here.

O=C(c1csnn1)N1CCC2(CC1)CN(c1cccc(-c3ccccc3)c1)C2	none
N#CC1=C(N)N2C(=C(C#N)C1c1ccccc1)Sc1ccccc12 (centres undefined)	A488 autofl inconclusive, Fluorescein fluor 4.2e-08M
COc1ccc(CNC(=O)c2cc3c(=O)n4ccccc4nc3n(Cc3ccco3)c2=N)cc1	Fluorescein fluor 1.9e-08M
CC1CN(c2nc3ccccc3nc2C(C#N)C(=O)NCc2ccc3c(c2)OCO3)CC(C)O1 (centres undefined)	A488 autofl inconclusive, Fluorescein fluor 1.1e-07M
CN1CC=C2C(C#N)=C(N)C(C#N)(C#N)[C@H](c3cccc(Cl)c3)C2C1 (some centres undefined)	A488 autofl inconclusive, Fluorescein fluor 4.1e-08M, TexasRed autofl inconclusive
NS(=O)(=O)c1cc2c(cc1Cl)N[C@@H](CC1CCCC1)NS2(=O)=O	none
Nc1n[nH]c2ccccc12	Rhodamine fluor 1.55e-08M, Fluorescein fluor inconclusive, Resorufin fluor 1.07e-08M, TexasRed autofl 2.87e-08M
CCN1C(=S)SC(=O)C1=C1C=C(C)OC(C)=C1	A488 autofl inconclusive, Fluorescein fluor 1.72e-07M, TexasRed autofl inconclusive
COc1ccc(-c2ccc(-c3noc(-c4ccccc4C)n3)c(OC)n2)cc1	Fluorescein fluor 1.2e-08M, TexasRed autofl inconclusive
FC(F)(F)c1cc(CO[C@@H]2CCCN[C@H]2c2ccccc2)cc(C(F)(F)F)c1	TexasRed autofl inconclusive
COc1cc(O)c2c(O)c3c(c4c2c1[C@@]1(C4)C(C)=CCCC1(C)C)[C@H](O)[C@@]1(O)CC(=O)C(C(N)=O)=C(O)[C@]1(O)C3=O	Fluorescein fluor 2.1e-08M
COc1ccccc1/C=c1\sc2nc(-c3cccs3)nn2c1=O	none
N#C[C@@H]1[C@@H]2C(=O)N(c3ccc4c(c3)OCCO4)C(=O)[C@@H]2C2c3ccccc3C=CN21 (some centres undefined)	Rhodamine fluor inconclusive, Fluorescein fluor 1.33e-08M, Resorufin fluor inconclusive, TexasRed autofl inconclusive
COc1ccc(C2C=C(c3ccc(Cl)cc3)Nc3nc(NC(C)=O)nn32)cc1 (centres undefined)	Fluorescein fluor 2.8e-08M
C=CCOC(=O)C(C#N)c1nc2ccccc2nc1N1CCN(Cc2ccc3c(c2)OCO3)CC1 (centres undefined)	Fluorescein fluor 1.2e-08M
OCCNc1ncnc2nc[nH]c12	none
Cc1cccc(C(=O)O)c1C[C@H]1NCC[C@H]2c3ccccc3N[C@@H]12	Fluorescein fluor inconclusive
COc1ccccc1C1C=C(c2ccc(Cl)cc2)Nc2nc(N3C(=O)CCC3=O)nn21 (centres undefined)	Fluorescein fluor inconclusive
CN1/C(=C\C(=O)COC(=O)Cn2nnc(-c3ccccc3)n2)C(C)(C)c2ccccc21	Rhodamine fluor inconclusive, Fluorescein fluor inconclusive, Resorufin fluor inconclusive, TexasRed autofl 2.21e-08M
COc1ncc2nc(-c3ccc(F)cc3)c(=O)n(C[C@H]3CCCO3)c2n1	none
COc1ccc(Oc2ncc3nc(-c4cn(C)c5ccccc45)c(=O)n(CCC#N)c3n2)cc1	none
CN(C)S(=O)(=O)N1CCc2ccccc21	none
CC[C@H](C)N(C)C(=O)c1cc2ccccc2c(-c2ccccc2Cl)n1	Fluorescein fluor inconclusive
Cc1ccc2[nH]c3c(c2c1)CN(C(=O)CN1CC(C)OC(C)C1)CC3 (centres undefined)	Fluorescein fluor 1.12e-08M
N#Cc1c(N)sc(=S)c2c1CCCCC2	Fluorescein fluor 3.4e-08M
O=C(O)/C=C(/C(=O)O)[C@]12CCN3CC4=CCO[C@@H]5CC(=O)N[C@@H]1[C@H]5[C@H]4C[C@H]32	none
CCN1CC=C2C(C1)C(c1ccc(Cl)s1)C(C#N)=C(N)C2(C#N)C#N (centres undefined)	A488 autofl inconclusive, Fluorescein fluor 8.6e-08M
COc1ccc(C(=O)N2CCC3(CCN(C(=O)Nc4cccc(C#N)c4)CC3)CC2)cc1	none
NC(=O)N1c2ccccc2C=Cc2ccccc21	Fluorescein fluor inconclusive
COc1ccc(NC(=O)[C@@H]2[C@@H]3C(=O)N(C4CCCCC4)C(=O)[C@@H]3C3c4ccccc4C=CN32)cc1 (some centres undefined)	Fluorescein fluor inconclusive
CSc1ccc(C2C(C#N)=C(N)Oc3c2ccc(=O)c2c(C)oc(C)c32)cc1 (centres undefined)	Fluorescein fluor inconclusive
COCCc1ccc(OC[C@H](O)CNC(C)C)cc1	Fluorescein fluor inconclusive, TexasRed autofl inconclusive
C/C(=N/S(=O)(=O)c1ccc(Cl)c(Cl)c1)OCC(C)(C)C	none
Cc1ccc2[nH]c3c(c2c1)CN(C(=O)CN1CCSCC1)CC3	Fluorescein fluor inconclusive, TexasRed autofl inconclusive
CC(=O)[C@H]1[C@H]2[C@H](C(=O)[C@@H]3OC[C@H]2O3)[C@@H]2c3ccccc3C=CN12	Fluorescein fluor inconclusive
Cn1c(=O)[nH]c2cc(Cl)cnc21	Fluorescein fluor 1.79e-08M
Cc1ccc(C)n1Cc1ccc(C(=O)O)cc1	A647 fluor inconclusive, Fluorescein fluor 1.1e-08M
COc1cccc(C2C3CN(C)CC=C3C(C#N)=C(N)C2(C#N)C#N)c1OC (centres undefined)	A488 autofl inconclusive, Fluorescein fluor 5.2e-08M
C=C1C(=O)O[C@H]2C[C@@]3(C)CCCC(=C)[C@@H]3C[C@H]12	TexasRed autofl inconclusive
COc1cc(/C=C(\C#N)C(=O)c2ccc(O)c(O)c2)cc(I)c1O	Fluorescein fluor 1.3e-08M
CN1[C@@H]2CC[C@H]1CC(OC(=O)[C@@H](O)c1ccccc1)C2 (some centres undefined)	none
C/C(=N\NC(=O)c1ccncc1)c1ccc2ccccc2c1O	A488 autofl inconclusive, Fluorescein fluor 3.5e-08M
CC[C@@]12CCCN3CCc4c(n(c5ccccc45)C(=O)C1)[C@H]32	Fluorescein fluor 1.2e-08M!
CN(C)c1ccc(C2C=C(c3ccc(Cl)cc3OC(F)F)Nc3ncnn32)cc1 (centres undefined)	Fluorescein fluor 1.5e-08M
NC(=S)c1ccc[n+]([C@@H]2O[C@@H](COP(=O)([O-])OP(=O)(O)OC[C@@H]3O[C@@H](n4cnc5c(N)ncnc54)[C@@H](OP(=O)(O)O)[C@H]3O)[C@@H](O)[C@H]2O)c1	Fluorescein fluor inconclusive
N#Cc1ccc(CN2CCCC3(CCN(C(=O)c4cccc(F)c4)CC3)C2)cc1	none
CCN1C(=O)/C(=C2\C=Cc3ccccc3N2CC)OC1=S	A488 autofl 3.8e-08M, Rhodamine fluor 2.2e-08M, Fluorescein fluor 8e-07M, Resorufin fluor 2.2e-08M, TexasRed autofl inconclusive
COc1ccc(CCn2c(=N)c(C#N)cc3c(=O)n4ccccc4nc32)cc1	Fluorescein fluor 1e-08M
O=c1c(-c2ccc(F)cc2)nc2cnc(N3CCOCC3)nc2n1Cc1ccc(F)cc1	none
CCOC(=O)N1CC=C2C(C#N)=C(N)C(C#N)(C#N)[C@H](c3ccccc3OCC)[C@H]2C1	Fluorescein fluor inconclusive, TexasRed autofl inconclusive
C[N@@+]1(CC[N@@+]2(C)CCC[C@H]2c2cccnc2)CCC[C@@H]1c1cccnc1	none
Cc1cc(N=Cc2c(O)n(-c3ccc4c(c3)OCO4)c(=O)c3ccccc23)ccn1	Fluorescein fluor inconclusive, TexasRed autofl inconclusive
COc1cc([C@@H]2[C@H]3CN(C)CC=C3C(C#N)=C(N)C2(C#N)C#N)cc2c1OCO2	Fluorescein fluor 1.1e-08M
Cc1oc(C)c2c(=O)ccc3c(c12)OC(N)=C(C#N)C3c1ccccc1Cl (centres undefined)	Fluorescein fluor 1.5e-08M
O=C(Cn1cc(C(=O)COc2ccccc2)c2ccccc21)NCc1ccco1	Fluorescein fluor 1.5e-08M
COc1ccc(C(=O)N2CCC3(CC2)CN(C(=O)Nc2cccc(C#N)c2)C3)cc1	Fluorescein fluor 1.1e-08M
CC(=O)[C@H]1[C@@H]2C(=O)N(c3cccc(Cl)c3)C(=O)[C@@H]2[C@H]2c3ccccc3C=CN21	Fluorescein fluor 1.78e-08M
CCS(=O)(=O)CCSc1nc(C)cc(C)c1C#N	none
